Assay [1] deals with Plasmodium falciparum Sir2 (PF13_0152, Sir2A). Description: pfSir2 binders on small-molecule microarrays, primary screen, biochemical, small-molecule microarray, 635 nm fluorescence (AID 1098).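 Note: score merges spot fluorescence intensity with its signal-to-noise ratio.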 The conditions noted are these: small-molecule microarray binding, fluorescence 635 nm; higher = more signal.
Assay [2] in a line: small-molecule microarray binders of probe aDKK1, primary screen, biochemical, biotinylated probe, 635/667 nm fluorescence (AID 1099).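 Note: score merges 667nm spot fluorescence with signal to noise across triplicate slides; reference of the scale not given here.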 The conditions noted are these: higher = more signal.
Assay [3] in a line: small-molecule microarray binders of probe aCHRDL2, primary screen, biochemical, biotinylated probe, 635/667 nm fluorescence (AID 1100). The conditions noted are these: higher = more signal.
Assay [4] can be described thus: splicing luciferase reporter signal modulators, primary screen, spliceosome inhibition project, cell-based, HEK293, splice +/- reporter (AID 1101).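 Note: HEK293 cells carrying a splicing-competent luciferase reporter gene; test concentration not given here.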 The conditions noted are these: luminescence, 24 h, higher = more signal, called active from +8 up or from −8 down. For orientation: Reporter assays use an easily measured gene product as a stand-in for the process of interest.

Assay [5] addresses Fibroblast growth factor 10 (Homo sapiens) (UniProt O15520). The assay can be described thus: FGF10 binders on small-molecule microarrays, primary screen, biochemical, small-molecule microarray, 635 nm fluorescence (AID 1102). The conditions noted are these: FGF10 binding, fluorescence 635 nm, higher = more signal.
The subject of assay [6] is glycogen synthase kinase-3 (GSK3A per assay name; protocol says GSK3B). Description: GSK3 binders on small-molecule microarrays, primary screen, biochemical, small-molecule microarray, 635 nm fluorescence, GSK3A (AID 1103). Note: the record names both GSK3A and GSK3B. The conditions noted are these: small-molecule microarray binding, fluorescence 635 nm; higher = more signal.
The target of assay [7] is Epidermal growth factor receptor (Homo sapiens) (UniProt P00533). The assay can be described thus: EGFR binders on small-molecule microarrays, primary screen, biochemical, small-molecule microarray, 635 nm fluorescence (AID 1104).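 Note: score merges 667 nm emission intensity with spot signal to noise over triplicate slides.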 The conditions noted are these: EGFR binding, higher = more signal.
Chain of Epidermal growth factor receptor (Homo sapiens) (P00533 whole entry, looked up): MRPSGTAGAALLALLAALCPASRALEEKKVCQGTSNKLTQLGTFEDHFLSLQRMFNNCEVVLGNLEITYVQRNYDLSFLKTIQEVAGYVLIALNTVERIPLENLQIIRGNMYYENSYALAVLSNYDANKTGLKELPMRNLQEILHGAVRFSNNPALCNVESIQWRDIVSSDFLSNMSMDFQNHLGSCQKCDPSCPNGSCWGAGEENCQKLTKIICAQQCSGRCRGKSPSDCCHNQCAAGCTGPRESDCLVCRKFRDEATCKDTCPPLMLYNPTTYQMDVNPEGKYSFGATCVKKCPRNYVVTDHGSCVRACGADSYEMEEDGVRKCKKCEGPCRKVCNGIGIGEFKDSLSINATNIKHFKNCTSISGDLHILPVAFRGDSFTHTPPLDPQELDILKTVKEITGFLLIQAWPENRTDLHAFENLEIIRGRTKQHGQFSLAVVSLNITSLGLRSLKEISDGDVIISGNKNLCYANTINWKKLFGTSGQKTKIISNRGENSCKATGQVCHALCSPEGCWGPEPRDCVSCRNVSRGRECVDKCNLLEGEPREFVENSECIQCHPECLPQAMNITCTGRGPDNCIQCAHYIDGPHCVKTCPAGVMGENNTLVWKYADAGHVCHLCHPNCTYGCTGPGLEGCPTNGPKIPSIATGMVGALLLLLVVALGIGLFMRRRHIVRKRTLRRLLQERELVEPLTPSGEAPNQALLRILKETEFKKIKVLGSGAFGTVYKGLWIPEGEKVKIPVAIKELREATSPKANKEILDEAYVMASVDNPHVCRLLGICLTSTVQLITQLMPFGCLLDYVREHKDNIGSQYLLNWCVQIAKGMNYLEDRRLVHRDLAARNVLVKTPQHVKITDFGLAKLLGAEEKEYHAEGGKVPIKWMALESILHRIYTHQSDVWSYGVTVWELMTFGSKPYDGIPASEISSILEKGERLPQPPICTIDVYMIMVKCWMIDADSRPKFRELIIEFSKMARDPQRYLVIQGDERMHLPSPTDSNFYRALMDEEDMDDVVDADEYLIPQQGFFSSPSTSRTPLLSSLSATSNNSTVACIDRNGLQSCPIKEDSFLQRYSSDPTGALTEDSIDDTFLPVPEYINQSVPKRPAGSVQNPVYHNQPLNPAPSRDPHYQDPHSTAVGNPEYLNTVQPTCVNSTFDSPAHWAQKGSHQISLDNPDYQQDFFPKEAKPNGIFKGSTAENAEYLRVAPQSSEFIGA
Assay [8] concerns the target Follistatin-related protein 3 (Homo sapiens) (UniProt O95633). Description: FSTL3 binders on small-molecule microarrays, primary screen, biochemical, small-molecule microarray, 635 nm fluorescence (AID 1105).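 Note: score merges emission near 667 nm and signal to noise per printed spot across three slides.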 The note with it: FSTL3 binding, higher = more signal.
Assay [9] deals with Dickkopf-related protein 1 (Homo sapiens) (UniProt O94907). Description: DKK1 binders on small-molecule microarrays, primary screen, biochemical, small-molecule microarray, 635 nm fluorescence scan (AID 1106).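 Note: score merges emission near 667 nm with signal to noise over three replicate slides.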 The note with it: DKK1 binding, higher = more signal.
Chain of Dickkopf-related protein 1 (Homo sapiens) (O94907 whole entry, looked up): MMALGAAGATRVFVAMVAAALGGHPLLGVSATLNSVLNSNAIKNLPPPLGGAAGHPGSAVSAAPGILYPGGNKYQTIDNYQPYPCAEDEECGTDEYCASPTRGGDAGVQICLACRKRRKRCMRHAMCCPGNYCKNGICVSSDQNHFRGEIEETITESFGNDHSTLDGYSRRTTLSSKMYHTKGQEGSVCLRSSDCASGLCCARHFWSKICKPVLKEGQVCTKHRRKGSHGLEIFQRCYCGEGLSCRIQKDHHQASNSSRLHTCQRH
The subject of assay [10] is Inhibin beta A chain (activin A). Description: INHBA (activin A) binders on microarrays, primary screen, biochemical, small-molecule microarray, 635 nm fluorescence scan (AID 1107).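 Note: mouse activin A protein probed at 4.33 µg/mL on printed slides; score merges bound-protein fluorescence near 667 nm with spot signal-to-noise.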 The conditions noted are these: small-molecule microarray binding, higher = more signal.

The values below come from PubChem BioAssay.

The source made the active and inactive calls.

Chain of Fibroblast growth factor 10 (Homo sapiens) (O15520 whole entry, looked up): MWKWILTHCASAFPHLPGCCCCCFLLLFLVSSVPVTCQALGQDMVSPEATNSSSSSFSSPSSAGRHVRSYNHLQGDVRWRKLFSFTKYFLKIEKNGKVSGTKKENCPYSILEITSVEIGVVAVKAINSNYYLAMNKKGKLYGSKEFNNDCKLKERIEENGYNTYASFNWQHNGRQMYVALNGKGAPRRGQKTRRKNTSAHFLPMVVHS
Chain of Follistatin-related protein 3 (Homo sapiens) (O95633 whole entry, looked up): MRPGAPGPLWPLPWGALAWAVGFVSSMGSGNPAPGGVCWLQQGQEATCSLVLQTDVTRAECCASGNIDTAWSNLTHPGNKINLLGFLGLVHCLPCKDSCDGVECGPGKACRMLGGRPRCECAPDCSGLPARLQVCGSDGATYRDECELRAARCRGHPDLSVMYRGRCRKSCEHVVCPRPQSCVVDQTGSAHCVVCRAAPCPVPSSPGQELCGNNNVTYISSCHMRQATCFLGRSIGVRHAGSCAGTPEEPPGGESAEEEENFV

As for `C=CCOC(=O)[C@@H]1[C@H]2C(=O)O[C@H](c3ccccc3)[C@H](c3ccccc3)N2[C@H](c2ccc(OCCOC(=O)[C@H]3C[C@H]4C(=O)N[C@@H](CC(C)C)C(=O)N4[C@H]3c3cccc(OCCO)c3)cc2)[C@@]12C(=O)Nc1ccc(I)cc12`, the composite z-score in assay [1] was 1.41; in assay [2], 0.169; in assay [3], -0.135; in assay [5] it was 1.23; in assay [6] it was 1.32; in assay [7], 0.694. Besides, the values for the composite z-score in assay [8], in assay [9] and in assay [10] were 1.25, 0.836 and 0.255, respectively. For the same compound, the z-score in assay [4] is -0.835 (inactive).

As for `O=C(CS)NCCCCCCNC(=O)[C@H]1C[C@H]2C(=O)N3CCC[C@H]3C(=O)N2[C@H]1c1ccc(O)cc1`, the composite z-score was 1.63 in assay [1]; 0.104 in assay [2]; 0.0018 in assay [3]; 0.732 in assay [5]; -0.477 in assay [6]; -0.154 in assay [7]. In addition, the composite z-score stood at 0.972 in assay [8], 0.317 in assay [9] and 0.487 in assay [10]. The z-score in [4] was 1.46 (inactive).

With `C=CC[C@]1(C(=O)NCCN2CCOCC2)N=C(c2ccc(OCCCO)cc2)O[C@H]1c1ccccc1N=[N+]=[N-]`, the composite z-score came out at 0.529 in [1]; 1.22 in assay [2]; 1.31 in assay [3]; 1.08 in [5]; 0.287 in assay [6]; 0.327 in [7]. In addition, the composite z-score in assay [8] is 1.05; in assay [9], 0.283; in assay [10], 1.6. Further, in [4], the z-score was -0.448 (inactive).

As for `CCCCCCC#C[Si](O[C@H](c1ccccc1)c1cn([C@H](C)c2ccccc2)nn1)(C(C)C)C(C)C`, the composite z-score was 0.693 in assay [1]; -0.167 in assay [2]; -0.365 in assay [3]; 0.547 in assay [5]; 0.565 in assay [6]; 0.483 in assay [7]. Besides, the composite z-score is 0.841 in assay [8], 1.25 in assay [9] and 0.327 in assay [10]. For the same compound, in [4], the z-score is -0.209 (inactive).

As for `COCCOC(=O)N1C(=O)[C@@]2(c3cc(C#CC4(O)CCCCCC4)ccc31)[C@H](c1ccc(O)cc1)N1[C@H](c3ccccc3)[C@H](c3ccccc3)OC(=O)[C@H]1[C@@H]2C(=O)N1CCc2cc(OC)c(OC)cc2C1`, the composite z-score in assay [1] is 1.23; in assay [2] it was -0.226; in [3], 0.687; in assay [5], -0.681; in assay [6], -0.32; in assay [7] it was -0.705. The figures for the composite z-score in [8], in assay [9] and in assay [10] were -1.15, -0.591 and 0.0107, respectively. Moreover, in assay [4], the z-score is -0.597 (inactive).

With `C=CCOC(=O)[C@@H]1[C@H]2C(=O)O[C@H](c3ccccc3)[C@H](c3ccccc3)N2[C@H](c2ccc(OCCOC(=O)[C@H]3C[C@H]4C(=O)N[C@@H](CCCC[N+](C)(C)C)C(=O)N4[C@H]3c3cccc(OCCO)c3)cc2)[C@@]12C(=O)Nc1ccc(I)cc12`, the composite z-score was 1.53 in assay [1]; 0.135 in assay [2]; -0.0036 in assay [3]; 1.21 in assay [5]; 1.29 in assay [6]; 1.32 in assay [7]. The composite z-score is 1.43 in [8], 1.7 in [9] and 0.538 in assay [10]. The z-score in assay [4] was -0.241 (inactive).

Consider `C=CCOC(=O)[C@@H]1[C@H]2C(=O)O[C@H](c3ccccc3)[C@H](c3ccccc3)N2[C@H](c2ccc(OCCOC(=O)[C@H]3C[C@H]4C(=O)N[C@@H](Cc5ccccc5)C(=O)N4[C@H]3c3ccc(O)cc3)cc2)[C@@]12C(=O)Nc1ccc(I)cc12`, for which the composite z-score is 1.54 in assay [1]; 0.232 in [2]; 0.163 in assay [3]; 1.22 in assay [5]; 1.33 in assay [6]; 0.906 in assay [7]. The composite z-score in assay [8] was 1.29; in [9], 1.26; in [10], -0.418. Further, the z-score in assay [4] was 0.00712 (inactive).

For `COc1ccc([Si](C)(C)[C@H]2[C@H](CC(=O)N3CCC[C@H]3CO)O[C@@]3(C(=O)N(Cc4cccc(N5CCC5=O)c4)c4ccccc43)[C@@H]2C)cc1`, the composite z-score in assay [1] was 1.11; in assay [2], -0.0732; in assay [3], -0.222; in [5], 1.4; in assay [6], 1.27; in [7], 0.993. Moreover, the composite z-score came out at 1.45 in assay [8], 0.672 in assay [9] and 0.728 in assay [10]. Besides, in [4], the z-score was 0.566 (inactive).

Turning to `COCCCNC(=O)[C@@]1(Cc2ccccc2I)c2ccccc2C(=O)N(Cc2ccccc2)[C@H]1c1ccc(CO)cc1`, the composite z-score in assay [1] is -0.67; in [2], -0.113; in assay [3], 0.394; in assay [5], -1.25; in assay [6], -1.43; in assay [7], -2.16. Besides, the composite z-score in assay [8] was -1.56; in assay [9] it was -1.41; in [10], -1.59. Moreover, in assay [4], the z-score was -0.356 (inactive).

As for `COCCCNC(=O)[C@@]1(Sc2ccc(C)cc2)CC(=O)N(Cc2ccccc2)[C@@H]1c1ccc(CO)cc1`, the composite z-score in assay [1] is 1.54; in assay [2], 0.0112; in assay [3], 0.144; in [5], -0.342; in assay [6], -0.21; in assay [7] it was -0.58. For the same compound, the composite z-score in assay [8] was -0.702; in [9], -0.344; in assay [10] it was -0.29. Moreover, in assay [4], the z-score was -0.74 (inactive).

As to `[N-]=[N+]=Nc1ccccc1C[C@]1(C(=O)N2CCCCC2)N=C(c2ccc(OCCCO)cc2)O[C@H]1c1ccccc1N=[N+]=[N-]`, the composite z-score was 1.42 in [1]; 0.0941 in [2]; 1.18 in assay [3]; 1.4 in assay [5]; 0.743 in assay [6]; -0.0207 in [7]. Moreover, the composite z-score was 0.611 in assay [8], -0.235 in [9] and 1.25 in assay [10]. In addition, in [4], the z-score was -0.103 (inactive).

As for `C=CC[C@]1(C(=O)O)N=C(c2ccc(OCCCO)cc2)O[C@H]1c1ccccc1CN=[N+]=[N-]`, the composite z-score was 1.74 in assay [1]; 0.177 in assay [2]; 0.559 in [3]; -0.222 in assay [5]; -0.341 in assay [6]; -0.0348 in [7]. The composite z-score is 0.0521 in assay [8], -0.128 in [9] and 1.35 in [10]. The z-score in [4] was -0.611 (inactive).

`C=CCOC(=O)[C@H]1[C@@H]2C(=O)O[C@@H](c3ccccc3)[C@@H](c3ccccc3)N2[C@@H](c2ccc(OCCOC(=O)[C@H]3C[C@H]4C(=O)N[C@@H](CCCC[N+](C)(C)C)C(=O)N4[C@H]3c3ccc(O)cc3)cc2)[C@]12C(=O)Nc1ccccc12`: the composite z-score in assay [1] is 1.63; in assay [2], -0.194; in assay [3], -0.135; in [5], 0.507; in [6], -0.112; in [7], -0.229. Further, the values for the composite z-score in assay [8], in assay [9] and in [10] were 0.563, 0.387 and -0.196, respectively. Moreover, the z-score in assay [4] is -1.08 (inactive).
